Source: PubChem BioAssay (several laboratories)
UHRF1 MBD2 ctr – UHRF1 methylated DNA binding inhibitors, primary screen, counter-screen for MBD2 inhibitor project, biochemical, TR-FRET, human UHRF1, single concentration; UHRF1 binding to methylated oligo; actives 0.75% (n = 370,000); inhibition, % at 4.4 µM; E3 ubiquitin-protein ligase UHRF1 (Homo sapiens), Q96T88; in the data active = inhibition above about 21%;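 note: UHRF1 SRA domain binding a hemimethylated CpG hairpin DNA probe; 0% = median of test compound wells and 100% = reference inhibitor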
MBD2 DNA inh – inhibitors of MBD2 binding to methylated DNA, primary screen, biochemical, TR-FRET, DNA-binding domain, human. AID 686964, 2013. actives 0.31% (n = 370,000). MBD2 binding to methylated oligonucleotide. inhibition, % at 4.4 µM. Methyl-CpG-binding domain protein 2 (Homo sapiens), Q9UBB5; in the data active = inhibition above about 13%
Target sequence (Q9UBB5 whole entry, looked up, the tested form may be a part): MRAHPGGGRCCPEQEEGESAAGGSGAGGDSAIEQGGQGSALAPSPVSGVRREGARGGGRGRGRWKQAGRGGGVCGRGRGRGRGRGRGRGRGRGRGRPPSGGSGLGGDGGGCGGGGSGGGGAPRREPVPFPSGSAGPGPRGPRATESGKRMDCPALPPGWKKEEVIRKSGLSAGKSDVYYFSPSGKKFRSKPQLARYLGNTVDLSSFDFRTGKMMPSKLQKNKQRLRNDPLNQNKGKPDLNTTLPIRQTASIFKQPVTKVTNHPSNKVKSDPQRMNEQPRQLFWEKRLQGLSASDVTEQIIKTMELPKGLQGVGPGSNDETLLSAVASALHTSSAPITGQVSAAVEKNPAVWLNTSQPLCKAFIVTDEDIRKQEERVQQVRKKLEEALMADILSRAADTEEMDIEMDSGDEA
DNMT1 inh – human DNMT1 methyltransferase inhibitors, primary screen, biochemical, molecular beacon, fluorescence, HinP1I cleavage, uHTS. DNA (cytosine-5)-methyltransferase 1 (Homo sapiens), P26358. inhibition (reported as % activation of signal), % at 10 µM. actives 0.83% (n = 360,000); in the data active = inhibition above about 50%
rCAG RNA binder – binders of r(CAG) RNA repeats, primary screen, biochemical, fluorescence; r(CAG) RNA repeat, TO-PRO-1 dye displacement fluorescence; inhibition, % at 3 µM; actives 1.3% (n = 370,000); AID 651821, 2012;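 active = inhibition above the plate cutoff, the mean of all test compounds on that plate plus 3 SD, cut at about 35% in these data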;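 note: 0% = DMSO alone and 100% = 100 µM mitoxantrone as full dye displacement; higher means more dye released from RNA so lower well fluorescence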
LEDGF integ inh – blockers of LEDGF/p75-dependent integrase strand transfer – biochemical, TR-FRET, high throughput, primary screen. AID 743269, 2014. TR-FRET IN-LEDGF/p75 DNA integration, Eu/Cy5. actives 0.64% (n = 370,000). HIV-1 integrase (with human LEDGF/p75). inhibition, % at 3.7 µM;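 active = inhibition above the screen-wide mean plus 3 SD, cut at about 13% in these data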;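 note: signal is the Cy5 over europium emission ratio at 671 and 618 nm; 0% = plate median of compound wells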
PG9 binder – binders of HIV-1 gp120 antibody PG9, primary screen, biochemical, TR-FRET; TR-FRET gp120-PG9 antibody binding; inhibition, % at 6.7 µM; actives 0.43% (n = 360,000); AID 624416, 2012; in the data active = inhibition above about 8.5%
rCAG binder conf – small molecules binding CAG repeat RNA – biochemical, fluorescence, confirmation. actives 70% (n = 4,300). r(CAG) RNA repeat, TO-PRO-1 dye displacement fluorescence. shares compounds with rCAG RNA binder. inhibition, % at 3 µM;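 active = inhibition above a per-plate cutoff, the mean inhibition of sample wells plus 3 SD, cut at about 35% in these data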;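 note: loss of TO-PRO-1 fluorescence as compound displaces dye from 1x1 AA loop RNA; 0% = DMSO only wells and 100% = 100 µM mitoxantrone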
DNA CAG counter – displacement of TO-PRO-1 from CAG DNA duplex, counter-screen for rCAG RNA repeat binder project, biochemical, fluorescence, TO-PRO-1 dye, d(CAG) DNA oligo. shares compounds with rCAG RNA binder. d(CAG) DNA oligo TO-PRO-1 dye displacement. inhibition, % at 3 µM. actives 94% (n = 4,300);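 active = inhibition above its plate's cutoff, the mean test-well inhibition plus 3 SD, cut at about 4.8% in these data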;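 note: 0% = DNA dye mix with DMSO and 100% = 100 µM mitoxantrone; hits displace the dye from DNA and so lower well fluorescence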
Active calls of the source: *; · = not tested or not shown. Shown are actives, neighbours in structure and some others; about 3.5% of the full set was active somewhere.

SMILES | UHRF1 MBD2 ctr | MBD2 DNA inh | DNMT1 inh | rCAG RNA binder | LEDGF integ inh | PG9 binder | rCAG binder conf | DNA CAG counter
O=C(COC(=O)/C=C/c1ccccc1)NC1CCCCC1 | 0 | -1 | 2 | 4 | 1 | 0 | · | ·
CC(/C=C1\SC(=S)N(NC(=O)c2ccncc2)C1=O)=C\c1ccccc1 | -2 | -5 | -3 | 42* | -2 | -2 | 31 | 9.3*
Cc1ccc(OCCn2cnc3c2c(=O)n(C)c(=O)n3C)cc1 | -1 | 0 | 7 | -1 | 2 | 0 | · | ·
C/C(=N\NC(=O)c1ccc(-c2ccccc2)cc1)C1C(=O)c2ccccc2C1=O | 1 | -3 | -35 | 47* | -4 | -4 | 83* | 50*
O=C(O)COc1ccccc1/C=N/NC(=O)c1cccc(S(=O)(=O)Nc2cccc(Cl)c2)c1 | -2 | -3 | -5 | 48* | -3 | -2 | 30 | 8.7*
O=C(O)CCCN1C(=O)/C(=C/c2cn(-c3ccccc3)nc2-c2cccs2)SC1=S | 0 | 6 | 11 | 64* | -3 | 1 | 82* | 44*
CC(/C=C1\SC(=S)N(NS(=O)(=O)c2ccccc2)C1=O)=C\c1ccccc1 | 1 | -1 | 21 | 74* | 4 | -2 | 87* | 54*
O=C(O)c1ccccc1N1C(=O)C2C3c4ccccc4C(Br)(c4ccccc43)C2C1=O (configuration not stated) | 0 | -3 | -1 | 35* | 7 | -3 | 27 | 4.5*
O=C(Cc1ccc([N+](=O)[O-])cc1)NNC(=O)c1cccs1 | -2 | 2 | 0 | 55* | 0 | -1 | 1 | 0
COC(=O)c1cc(NS(=O)(=O)c2ccc(Cl)c(N3C(=O)c4ccc(C(=O)O)cc4C3=O)c2)cc(C(=O)OC)c1 | -2 | 3 | 2 | 52* | -4 | 0 | 45* | 13*
O=C(NC(=S)Nc1ccc(S(=O)(=O)Nc2nccs2)cc1)c1ccccc1F | 6 | -4 | -1 | 42* | 2 | 0 | 41* | 13*
CCCCn1c(N)c(N(CCC(C)C)C(=O)c2sc3nc4n(c(=O)c3c2C)CCC4)c(=O)[nH]c1=O | 2 | 5 | 1 | -5 | -1 | 0 | · | ·
CC(C)S(=O)(=O)N1CCCC(c2cc(C(=O)NCc3ccccc3)no2)C1 (configuration not stated) | -1 | 1 | 4 | -1 | -1 | -1 | · | ·
O=C(NCCc1ccc(Cl)cc1)c1ccc2c(=O)[nH]c3c(C(=O)NCC4CCCO4)sc(=S)n3c2c1 (configuration not stated) | -3 | -5 | · | 44* | 2 | -1 | 85* | 70*
COc1cccc(CC(=O)n2nc(N)c3cc4ccc(OC)cc4nc32)c1 | -1 | -7 | -8 | 7 | 8 | 1 | · | ·
COc1ccc(CNC(=O)CSc2nnc3c(n2)[nH]c2ccc(OC)cc23)cc1 | -1 | -5 | 12 | 5 | 5 | 1 | · | ·
C=CCOC(=O)C1=C(C)N=c2sc(=C3C(=O)N(CC(=O)O)c4ccccc43)c(=O)n2C1c1ccc(OC)cc1 (configuration not stated) | 0 | 2 | · | 48* | 0 | · | 75* | 41*
CC(C)S(=O)(=O)c1nsc2nc(=O)c(/C=C3\C=Nc4ccccc43)c(N)n12 | -2 | -3 | -3 | 88* | 2 | -2 | 85* | 55*
CCN(CC)C(=O)CC[C@H]1CC[C@]2(CCCN(Cc3ccc(OC)cc3)C2)O1 | -1 | 1 | · | -3 | 1 | · | · | ·
O=C(COc1ccccc1Cl)NNC(=O)c1ccc2c(=O)n3c(nc2c1)CCC3 | 0 | 2 | 2 | 3 | -1 | 1 | · | ·
Cc1noc(NS(=O)(=O)c2ccc(NC(=O)c3cc(S(=O)(=O)Nc4ccc(F)cc4)ccc3Cl)cc2)c1C | 2 | 8 | -1 | 59* | -1 | 1 | 52* | 23*
COc1ccc(-c2cc(-c3nnc(SCC(=O)N4CCOCC4)n3N)[nH]n2)cc1 | -1 | -3 | · | 1 | 1 | · | · | ·
CC12C(=O)N(c3ccccc3C(=O)O)C(=O)C1C1C=CC2C1 (configuration not stated) | -2 | 2 | 6 | 2 | 5 | 1 | · | ·
CC(C)(C)C(=O)Nc1ccc(C(=O)Nc2cc(NC(=O)c3ccc(NC(=O)C(C)(C)C)cc3)cc(C(=O)O)c2)cc1 | -1 | -5 | 3 | 44* | 6 | -3 | 67* | 30*
CC(=O)c1ccc(-c2cnc3c(NC=O)cc(-c4ccccc4Oc4ccccc4)cn23)cc1 | -2 | -4 | -11 | 14 | -3 | 2 | · | ·
SMILES | UHRF1 MBD2 ctr | MBD2 DNA inh | DNMT1 inh | rCAG RNA binder | LEDGF integ inh | PG9 binder | rCAG binder conf | DNA CAG counter
Cc1ccccc1-c1cnc(C(O)c2c(C)ccc3ccccc23)[nH]1 (configuration not stated) | 3 | 1 | -4 | 2 | 4 | -2 | · | ·
O=C(O)c1ccc(N/N=C/c2ccc(-c3ccccc3)cc2)cc1 | -1 | -5 | 14 | 62* | -2 | -2 | 72* | 25*
COCCNC(=O)C1(C)CCN(C(=O)c2ccc(SC(F)(F)F)cc2)C1 (configuration not stated) | -1 | 2 | -2 | -2 | -1 | -2 | · | ·
Cc1ccc(N2C(=O)Nc3ccccc3C2(O)C(=O)NCCCOC(C)C)cc1C (configuration not stated) | 1 | -1 | -1 | 2 | -6 | 0 | · | ·
Cc1cc2nccc(-c3ccc(OCCCF)cc3)n2n1 | 0 | -3 | -2 | -3 | 3 | -2 | · | ·
CCC(Oc1ccccc1)C(=O)Nc1ccc(S(=O)(=O)Nc2ncccn2)cc1 (configuration not stated) | -3 | -4 | 3 | 6 | 0 | -2 | · | ·
O=C(O)c1ccccc1N/N=C/c1cc(Br)cc(Br)c1O | 1 | 1 | 0 | 45* | -6 | -1 | 92* | 75*
COc1ccc(-n2c(O)c(/C=N/NS(=O)(=O)c3cc(C)ccc3C)c3ccccc3c2=O)cc1OC | -6 | -6 | -3 | 49* | 0 | -1 | 73* | 33*
Cc1cccn2c(=O)c(/C=C(\C#N)C(=O)NCc3ccco3)c(N3CCOCC3)nc12 | -4 | -1 | 3 | -4 | 1 | -2 | · | ·
